# Whole data set: some 4,500 sequences, median “median log2 fold change of GCK-ALFA target abundance (FLAG IP / Myc IP barcode read proportion)” near 0.078, cut for the lowest 2% near -0.6. This is one part of a sample in which the lowest values are shown more often than they occur.
# B1: GBRAP_160_4238 (protein)
# chain: SEEIEKLREEITDEAELLLDVLLESPKSQWPAYARAFAGDIVQIVEENENVSDETEEKVAELADEMVAELVAARDASPEELAALLERFVERIVKTVEEGV
# B2: GBRAP_128_3427 (protein)
# chain: STAAKVAEVEALLEAMLTADAAEAAALARRIAALMLASDLETVEAMVEVILSMLPKFTAEQLEILADALREARPEFTPEKQLLVSEVEVAALNEAEEKEE
# B3: GBRAP_160_4711 (protein)
# chain: MEVKEKLKKYVEEEFEEAKELIKGESIEQRAIIVEGTIGEIIMELFEEEEASDELIDEVDKIGDELVETILANPDLTEEEIEELIEKAEEEIKKAIDKYV
# B4: GBRAP_39_5693 (protein)
# chain: EEDEENEDHVSYLQALAAKRLYETGISLEEATKEAKKILEEEAKRNPELKELLEELIKLAEEKGDEAKEVLIGVAVLIEEGEPKEEIKEHIEKAIKYFKK
# B5: GBRAP_95_7034 (protein)
# chain: EDDKLALESALEVAVAAAELGDEEAAARALKEALELLKKAGKVKLDPELLKETIEVIREVGVKKLPKEEVLELLELLKESAETEEVKKLAEEAIEEVKKR
# B6: GBRAP_74_6536 (protein)
# chain: SEEKEKVIKEINEAETIEEAIEITEKVLETDDKELARAAVQELLLKAAERKDELTLEEAERLVEVIVRAFEKNGIVVETREEAEALNTVLTKALELEEKA
# B7: GBRAP_166_4984 (protein)
# chain: MEEELVEELKKYLEELAEKMKEAGPEERQELVAEAAERLAEAREKGLSREKLGELVEYLLRLAREVGIPISAVEGALSILADLDEEEIDILDEAARRVAA
# B8: GBRAP_128_3314 (protein)
# chain: MDEERLEEAREIVERMKEADLEELAELTRRLAELLGTLTPEERDIVAEIFREGLKELSAEKLDVVADVLREVRPSLDPETANVVADLEVEALNEAVEKEE
# B9: GBRAP_74_6519 (protein)
# chain: EEELLAALEAAAAAGDAATAVALARRIVAEGSLEAVERAARIMVAFVERHADALSPEELEAVADALAELADELMLRGGDSEVVLAVARAAVALEERRRAL
# B10: GBRAP_128_3579 (protein)
# chain: SVEEVRAEVRALLEAMKTADAAEQKAIATEIATRFTTLTPEERRAAAETIEELLPELSAEQLDILADALRAARPTADPEAANLLADVEVAALNEALEKEE
# B11: GBRAP_160_4226 (protein)
# chain: METVEKIVKVFRDTFLEALELIEGESAEERAVILDVAVGEVILEVSEIEEATDEMEEVVDKKAEALAAALLAAADASAAERRALVDKAAAELRKELEKIE
# B12: GBRAP_184_5358 (protein)
# chain: EVRHLSVTVETKEEAVEKLAEAREEIRASGLPTVLVVELKNADLETVETVMELLAELREEGLIERGIVVVDDDRSEEEIDKMVELADRYGVDLVVAIPEE
# B13: GBRAP_159_3958 (protein)
# chain: MEELEKRVKEAKEKAKDNPEVVKLIEEVYDLIKEGEDAETIADFTVGSIVTLDVTPEEARLVLSVLPEETRRLAAEDLAYLAEELGREDLAAAARAILEE
# B14: GBRAP_128_3325 (protein)
# chain: MNEERIKEAEEIIKEIVKADVEEAKKLTEELLKLMETMTDEERDIVVEIMEKELEKLDAEKLDAIADTIRELQPTLDPLTARYAAEIEVEALNLAEEKEE
# B15: GBRAP_160_4149 (protein)
# chain: SEELKKLIKEIKEITEEAIKLMEGETPEEAKVIAKVALGEIVMLVESNEEVSEETEEKVGEIADEAEEYLDENPDLTVEEIKELLKKAGEEVIKIIEEEL
# B16: GBRAP_160_4147 (protein)
# chain: SAELKALIEEIREITEEAIKLMEGETPEEAKVIARVALGEIVMLVFSNEAVSEETEEEVGEVADEAEAHLRANPDLTVEEIKAILREAGEEVIEIIEKEV
# B17: GBRAP_52_5941 (protein)
# chain: SSSRLKEIAEELIKLALAGDEEGLRKKAREIAKTYSDEEILAIAKEIAKMAKEAPKEDLDAYFRLMEILTEELEKEGRSEELISEIEGLMAKAMYENELK
# B18: GBRAP_160_4588 (protein)
# chain: MESLEKMKEIVREELEEAKEMIVGETAEQRATIVLGAGGEIVMELSENPEASDELEDEVLKIADEAADTILANPNITEEEFNALLDEMEKKMIEAIEKHL
# B19: GBRAP_11_2927 (protein)
# chain: KKEKIKEIAELAEELAEAADRLIAEGTDNEELRKKLEELLEKLVELVKEYGDEADKKDAEHMRELWEKAKADPANAVQYLTELRNEARVLSGIYLLEYDE
# B20: GBRAP_139_3733 (protein)
# chain: SADDAAVAEVVALTKRSVETGGALVAEIADALNALDEDTADRAAEAMAEVLETQPFDVAEALFDALIDTLLTEHKNEDLATIVEAAANRALARIAVREEA
# B21: GBRAP_52_6365 (protein)
# chain: MLEEAVELLRKAVEATLAGKEEEAEEILKEIVENFSDETIVKAVERLAEEVATKTLEEAEAFLDTAIRLADIMLEAGRDEAKADEIEAIAAKAYSAVLAK
# B22: GBRAP_160_4219 (protein)
# chain: METIERIVEIFRENFLEALELIEGESEEERKVILDVAVGEIILEVDSDENVTDEMEEVVDEKARELAEELLKLKNASEEEKRALIEEKAEELREELEKLA
# B23: GBRAP_160_4221 (protein)
# chain: SETIERIVKIFRENFEEAVELIEGESLEEQKVILDVAVGEVILEVSSDENVTDEMEEVVEKKAEEAAEELLKLKNASREEKLKLIEEKAKELKKELEKLA
# B24: GBRAP_166_4915 (protein)
# chain: SMEELLEEAKRRIEELVKKIPKTDREKQVELAIEIAEVLEELEKAGASEEELDELWRHLAEALKEAGLDVERLMAVVAAAAGLDEEEMERVDEIVEEVLA
# B25: GBRAP_52_6254 (protein)
# chain: MRARLRADAREIVALVAAGREEEARALARDIAENYNEEELRLFVDEMAALAREARPEELDTVWRAAELMAEELEAAGKPEILVDDLLARVAAAAVEVLAR
# B26: GBRAP_52_6083 (protein)
# chain: MEKEIEETANKIYEAIKAGDKEKALELIKEAIKKFSPEEIKEMLKLTAEKVASLGDEKHELFVDILTEAEDLMIEAGISEEEALLIVGDAEAALAKAVAA
# B27: GBRAP_52_6085 (protein)
# chain: MEEEIEERAEEIYEAIKAGDKEKALALIKKAIKEFSAEEIKRMLELTAKRVASLGDDAHELFVDILGEAEDLLIEAGISEEEALAIVGAAEAALARAVAA
# B28: GBRAP_52_6084 (protein)
# chain: MKEKIEKTAKEIYEAIKAGDKEKALELIKKAVEEFSKEEIKEMLELTAKRVASLGDDAHELFVDILDEAEDILIEAGISEDDALLIVGSAEAALAKAVAA
# B29: GBRAP_160_4760 (protein)
# chain: KEKLKKLKEEVEEIFKEHLEMLKEVKPEEAPTVVRGAMGEVIMEVMSSEAASDELEEKIGEIADEAEEEAEANKDAPVEFHIKILEEARKKILSLIEEEI
# Target: GABARAP, O95166
# Experiment: median log2 fold change of GCK-ALFA target abundance (FLAG IP / Myc IP barcode read proportion) (log2 ratio); each designed protein is fused to an ALFA-tag nanobody in HEK293 cells to bring the named protein to FLAG-tagged glucokinase (GCK); Myc marks an untargeted standard; higher = target protein stabilised (more abundant)
# Conditions: target protein: 3xFLAG-MCP-GCK-ALFA reporter; HEK293 landing pad (RPLP)
# Protocol: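 LABEL-seq trans screen in HEK293 landing-pad cells. Each de novo designed 100-aa effector handle, binding the indicated effector (E3 ligase, DUB or autophagy protein), is fused to a constant NbALFA target handle and induced with 2 ug/mL doxycycline. A FLAG-MCP-GCK-ALFA target and a Myc-MCP standard reporter were transfected, and after 48 h circRNA barcodes were recovered by anti-FLAG and anti-Myc IP and sequenced. The value is the median across barcodes (at least 3 per design) of log2(FLAG/Myc read-proportion ratio), with the two transfection replicates pooled. Negative values mean degradation and positive values mean stabilisation of the target.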
# Chain of GABARAP, O95166 (O95166 whole entry, the tested form may be a part): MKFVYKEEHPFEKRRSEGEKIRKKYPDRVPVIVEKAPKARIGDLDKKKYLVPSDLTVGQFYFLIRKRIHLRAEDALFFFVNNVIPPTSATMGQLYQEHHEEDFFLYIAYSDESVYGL
row,Binder,median log2 fold change
1,B1,-0.458
2,B2,0.18
3,B3,-0.152
4,B4,0.24
5,B5,0.352
6,B6,-0.769
7,B7,0.23
8,B8,0.162
9,B9,-0.0734
10,B10,0.177
11,B11,-0.651
12,B12,-0.0422
13,B13,0.0598
14,B14,0.156
15,B15,-0.271
16,B16,-0.617
17,B17,0.165
18,B18,-0.211
19,B19,0.134
20,B20,0.133
21,B21,-0.000301
22,B22,-0.349
23,B23,-0.86
24,B24,0.0994
25,B25,-0.285
26,B26,-0.22
27,B27,-0.146
28,B28,-0.732
29,B29,-0.185
